Sampled rows, rich in hits. Any-hit rate of the full collection: about 0.9%.
PPARg SRC-1 ag = PPARgamma agonists recruiting SRC-1 coactivator, primary screen, biochemical. actives 0.41% (n = 200,000). activation, % at 8 µM. Peroxisome proliferator-activated receptor gamma (Homo sapiens), P37231. AID 631, 2007. PPARgamma-SRC-1 coactivator recruitment biochemical assay; in the data active means activation above about 19%;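 further: 0% = DMSO and 100% = reference agonist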
Target sequence (P37231 whole entry, looked up): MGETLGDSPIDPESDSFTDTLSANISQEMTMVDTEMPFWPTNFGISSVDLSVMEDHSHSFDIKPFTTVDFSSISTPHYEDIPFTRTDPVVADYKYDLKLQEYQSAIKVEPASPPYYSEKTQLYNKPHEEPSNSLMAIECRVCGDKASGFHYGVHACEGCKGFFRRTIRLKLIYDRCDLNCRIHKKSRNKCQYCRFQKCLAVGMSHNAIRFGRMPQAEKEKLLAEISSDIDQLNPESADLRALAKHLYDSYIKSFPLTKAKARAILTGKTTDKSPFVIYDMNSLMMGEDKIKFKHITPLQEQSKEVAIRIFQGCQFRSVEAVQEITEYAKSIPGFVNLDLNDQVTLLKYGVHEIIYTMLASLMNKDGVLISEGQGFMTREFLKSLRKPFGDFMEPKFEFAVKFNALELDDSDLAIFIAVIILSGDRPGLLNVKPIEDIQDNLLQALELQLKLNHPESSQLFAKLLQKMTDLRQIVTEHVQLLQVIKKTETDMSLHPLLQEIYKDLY
PPARg SRC3 recr = PPARgamma agonists recruiting SRC-3 coactivator, primary screen, biochemical. AID 731, 2007. Peroxisome proliferator-activated receptor gamma (Homo sapiens), P37231. biochemical PPARgamma/SRC-3 coactivator recruitment assay. actives 0.26% (n = 200,000). activation, % at 8 µM; in the data active means activation above about 23%;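 further: 0% = DMSO and 100% = reference agonist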
SRC3 TRFRET art = TR-FRET detection interference compounds, artefact control for PPARgamma SRC-3 recruitment agonists, biochemical, TR-FRET ratio; TR-FRET artefact counter-screen, PPARgamma/SRC-3 format; active compounds read high; TR-FRET ratio at 8 µM; actives 0.39% (n = 99,000); AID 1048, 2008; in the data active means TR-FRET ratio above about 2000
PPARg SRC-2 ag = agonists of PPARg-SRC-2 recruitment, primary screen, biochemical, HTS. PPARgamma LBD-SRC-2 recruitment. activation, % at 8 µM. actives 0.34% (n = 200,000). AID 1032, 2008;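 further: 0% = vehicle and 100% = reference agonist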
SRC1 TRFRET art = TR-FRET detection interference compounds, primary screen, artefact control for PPARgamma SRC-1 recruitment agonists, biochemical, TR-FRET emission ratio. TR-FRET detection artefact counter-screen; active compounds read high. TR-FRET ratio at 8 µM. actives 0.34% (n = 99,000); in the data active means TR-FRET ratio above about 2300
SRC2 TRFRET art = TR-FRET signal artefacts, primary screen, artefact control for PPARgamma SRC-2 agonist project, biochemical | actives 0.4% (n = 200,000) | TR-FRET artefact counter-screen; active compounds read high | TR-FRET ratio at 8 µM; in the data active means TR-FRET ratio above about 2000
PPARg SRC2 ag = agonists of PPARgamma SRC-2 coactivator recruitment, confirmation, biochemical, HTS; activation, % at 8 µM; biochemical SRC-2 recruitment by PPARgamma; shares compounds with PPARg SRC3 recr; AID 1297, 2008; actives 52% (n = 790);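 further: 0% = vehicle alone and 100% = reference agonist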
PPARg SRC1 ag = PPARgamma agonists recruiting SRC-1 coactivator, confirmation, biochemical | AID 1300, 2008 | activation, % at 8 µM | PPARgamma–SRC-1 coactivator recruitment biochemical assay | actives 43% (n = 790) | shares compounds with PPARg SRC3 recr; in the data active means activation above about 20%;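 further: 0% = vehicle wells and 100% = reference agonist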
PPARg SRC3 conf = PPARgamma-driven SRC-3 coactivator recruitment agonists, confirmation, biochemical. activation, % at 8 µM. actives 29% (n = 790). shares compounds with PPARg SRC3 recr. biochemical PPARgamma-SRC-3 coactivator recruitment, agonist mode. AID 1301, 2008; in the data active means activation above about 24%;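 further: 0% = vehicle wells and 100% = reference agonist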
* hit, by the source's call; . = no result given. Unless noted, no stated cut-off is given here; in the data, active means activation above about 22%; inactive means the rest.

SMILES	PPARg SRC-1 ag	PPARg SRC3 recr	SRC3 TRFRET art	PPARg SRC-2 ag	SRC1 TRFRET art	SRC2 TRFRET art	PPARg SRC2 ag	PPARg SRC1 ag	PPARg SRC3 conf
Brc1cc2c(cc1C1Nc3ccccc3C3C=CCC31)OCO2 (stereo not drawn)	2	-2	1653	3	1682	1622	.	.	.
CCOc1ccc(CCNC(=O)CSc2cc(=O)n(CC)c3ccccc23)cc1OCC	20*	15	1684	31*	2106	2084*	25*	18	17
CCCc1cc(=O)oc2cc(C)cc(O)c12	19	27*	.	28*	.	2043*	21	14	14
CCOC(=O)c1ccc(NC(=O)CSC(=S)N2CCOCC2)cc1	12	1	1776	10	1807	1427	.	.	.
COC1Cc2ccccc2N(C(=O)N2CCN(CCO)CC2)c2ccccc21 (stereo not drawn)	19*	1	.	9	.	1731	1	-1	0
Cc1cc(C)nc(NC(=O)c2cc(-c3ccc(C)s3)nc3ccccc23)c1	7	3	2323*	5	2309	1841	.	.	.
Cc1ccc(C2C(C#N)=C(N)SC(N)=C2C#N)cc1	9	10	.	4	.	1666	.	.	.
Cc1nc(N)sc1C(=O)Nc1ccccc1	2	4	.	-4	.	1547	.	.	.
CC(C)C[C@H](NC(=O)c1nc[nH]c1C(=O)N(C)Cc1ccccc1)C(=O)OCc1ccccc1	3	-1	1666	2	1854	1527	.	.	.
O=[N+]([O-])c1cccc(/C=N/NS(=O)(=O)c2ccccc2)c1	1	0	1452	3	1742	1638	.	.	.
Cc1ccc(S(=O)(=O)NNC(=O)CCCCC(=O)NNS(=O)(=O)c2ccc(C)cc2)cc1	8	2	1574	5	1877	1444	.	.	.
Oc1c(Br)cc(C=Nc2ccc3nc(-c4ccccc4)[nH]c3c2)c(O)c1Br	22*	12	1961	12	1998	1907	15	15	9
CN(C)/C=C/c1oc2ccc(O)cc2c1[N+](=O)[O-]	19	18	1948	24*	2270	1792	14	14	14
Cc1noc(C)c1S(=O)(=O)N(CC(=O)Nc1ccc2c(c1)OCO2)c1ccc(C(C)C)cc1	4	5	.	11	.	1718	.	.	.
CSc1cc(-c2ccc(Cl)cc2)[nH]c(=O)c1C#N	3	-2	1471	-5	1498	1403	.	.	.
CSc1nc(Sc2ccccc2Cl)c2ccccc2n1	26*	48*	.	54*	.	2566*	34*	22*	24*
COc1ccc2oc3cc(C)[n+]([O-])c(-c4ccc(C)cc4)c3c2c1	8	5	1470	6	1784	1743	.	.	.
Clc1cccc(-c2ccc(C=Nc3ccc(N4CCOCC4)cc3)o2)c1	28*	14	1975	26*	2263	2011*	35*	25*	21
O=c1c(Br)c(Br)cnn1-c1ccccc1	38*	32*	2406*	34*	2662*	2405*	29*	17	20
CC1(C)CNc2cc([N+](=O)[O-])ccc2S1	11	8	1794	13	2044	1806	.	.	.
O=C(Nc1cc(SCC(O)CO)cc([N+](=O)[O-])c1)c1ccc(-n2cnnn2)cc1 (stereo not drawn)	62*	28*	1435	59*	1703	1611	10	3	3
COc1ccc(-c2ccc(C#N)c(SCC(=O)Nc3sc4c(c3C#N)CCC4)n2)cc1OC	11	2	.	7	.	1523	.	.	.
O=C(NN=C1CCCCCC1)c1ccc2c(c1)OCO2	-6	-3	1544	3	1739	1539	.	.	.
Cc1onc(-c2ccccc2Cl)c1C(=O)Nc1ccc(F)c(F)c1	1	18	.	1	.	1401	.	.	.
Cc1ccc2nc(N3CCN(S(=O)(=O)c4ccc(C)c(Cl)c4)CC3)c(C#N)cc2c1	22*	29*	.	6	.	1637	9	6	4
SMILES	PPARg SRC-1 ag	PPARg SRC3 recr	SRC3 TRFRET art	PPARg SRC-2 ag	SRC1 TRFRET art	SRC2 TRFRET art	PPARg SRC2 ag	PPARg SRC1 ag	PPARg SRC3 conf
O=C(O)CCc1ccc(-c2ccc(Br)cc2)o1	28*	62*	.	42*	.	2456*	26*	16	20
Cc1onc(-c2c(F)cccc2Cl)c1C(=O)Nc1nnc(-c2ccccc2)s1	16	26*	.	8	.	1659	26*	25*	17
CC(C)CCN1CCN(Cc2nc3c(s2)CCCC3)CC1CCO (stereo not drawn)	-1	-4	1394	-7	1726	1535	.	.	.
COCc1nnc(NC(=O)c2ccccc2[N+](=O)[O-])s1	-4	4	1681	3	1735	1768	.	.	.
CCn1c(=O)cc(OCC(=O)Nc2ccc(C)cn2)c2ccccc21	-5	-4	.	-1	.	1467	.	.	.
CCn1c(=O)cc(SCC(=O)NCCN2CCN(Cc3ccccc3)CC2)c2ccccc21	49*	70*	.	63*	.	3069*	29*	16	18
Cc1ccc(C2C(C(=O)c3ccco3)=C(O)C(=O)N2c2nnc(C)s2)cc1 (stereo not drawn)	24*	34*	.	20	.	1957	14	12	10
Cc1ccc(NS(=O)(=O)c2cc(C(=O)NCCSc3ccc(C)cc3)ccc2C)cc1	20*	10	.	21	.	1621	9	14	17
O=C(c1ccc(Nc2cccc(C(F)(F)F)c2)nc1)N1CCCC1	0	7	.	-5	.	1376	.	.	.
CC1(C)Cc2nc(NC3CCCCC3)c(C#N)cc2CO1	6	4	1499	6	1697	1564	.	.	.
O=C(Oc1c(Br)cc(Br)c2cccnc12)N1CCCCC1	29*	5	1960	15	2129	1691	11	5	7
COc1cc(C(=O)NCc2ccc3c(c2)OCO3)ccc1OCc1c(C)noc1C	5	20	.	25*	.	1774	-1	0	-2
O=C(N/N=C/c1ccc(Cl)cc1)C(=O)N1CCCCCC1	3	0	1533	10	1604	1542	.	.	.
